# RMI-FANCM inh: blocks RMI1/RMI2 complex binding to FANCM MM2 peptide. Fluorescence polarization, RMI core complex with F-MM2 peptide; hits give low values. FP signal (polarization) at 33 µM. hit rate 0.58% among 70,000. AID 1159607; in the data active means FP signal below about 40
# * = called active by the depositor; ! = not active in a repeat. Only a selection was taken, and hits are over-represented in it overall.
SMILES,RMI-FANCM inh
N#Cc1c(=O)[nH]c(O)c2c(=N)oc3ccc(Cl)cc3c12,10*
COC(=O)c1sc(-c2ccccc2)cc1NC(=O)c1cc2c(ccc3ccccc32)oc1=O,31*
O=C(/C=C/c1cccs1)Nc1nccs1,60
N#Cc1c(-c2cccnc2)c2c([nH]c1=O)-c1ccccc1SC2,33*
O=C(CCc1csc(NC(=O)Nc2ccccc2)n1)NCc1ccc2c(c1)OCO2,65
COc1cccc(-c2csc(/C(C#N)=C\c3ccc(Cl)cc3Cl)n2)c1,64
N#C/C(=N/Nc1ccccc1Cl)S(=O)(=O)c1ccc(Cl)cc1,44
O=C(CCc1ccccc1)N/N=C\c1ccccc1,56
Cc1cc(NC(=O)C2CCCN(S(=O)(=O)c3ccc(Cl)cc3)C2)n(C)n1 (centres undefined),69
COc1ccc(Cl)c2sc(N3CCN(C(=O)c4ccc(Br)s4)CC3)nc12,68
CC(C)C(=O)Nc1ccc(SCC(=O)NCCc2ccccc2)nn1,68
COCCN1CCC(CNS(=O)(=O)c2ccc3c(c2)OCCO3)CC1,70
Cc1sc(N)c(C(N)=O)c1C,15*
CC1CCCCN1C(=O)C12CCC(C)(/C(=N\O)C1)C2(C)C (centres undefined),25*
CCc1cc2c(=O)n(-c3ccccc3)c(SCc3nc4ccccc4[nH]3)nc2s1,63
CC(=O)N1CCc2c(sc(N)c2C(N)=O)C1,69
Fc1ccc2nc(NCc3cccnc3)sc2c1,66
O=C(c1ccccc1)c1ccc2c3c(cccc13)C(=O)N(c1ccc3c4c(cccc14)CC3)C2=O,18*
CSc1cccc(C(=O)Nc2cc(C)no2)c1,66
CCN1C(=O)/C(=C/c2c(C)c(C#N)c(=O)n(C)c2N2CCN(c3ccc(F)cc3)CC2)SC1=S,15*
CN(C)c1ccc(/C=C/c2ccncc2)cc1,25*
Nc1ccc(Cl)cc1-c1nc2ccccc2[nH]1,54
C[N+](C)(C)CCSSCC[N+](C)(C)C,59
COC(=O)c1ccc(CSc2nc(=O)n3ccc(C)cc3n2)o1,48
COc1ccc(-c2nc(SC(CC(=O)NCCc3ccccc3)c3cccs3)n[nH]2)cc1 (centres undefined),53
SMILES,RMI-FANCM inh
COc1ccc(-c2noc(Cn3cnc4c(nnn4Cc4ccccc4C)c3=O)n2)c(OC)c1,85
COC(=O)c1ccccc1OC1OC(CO)C(O)C(O)C1O (centres undefined),61
COC(=O)c1sc(-c2ccccc2)cc1NC(=O)c1ccccc1I,61
COc1ccc(-c2cc3nc(C)cc(C)n3n2)cc1OC,64
COc1cc(C2NC(=O)NC3=C2C(=O)N(CCN2CCCCC2)C3)ccc1O (centres undefined),58
CCCCOc1ccc(C(=O)N(C)c2nnc(C34CC5CC(CC(C5)C3)C4)s2)cc1,52
CCCN1CCCc2cc(CCNC(=O)c3c(F)cccc3F)ccc21,59
CCOC(=O)c1c(C)oc2c1c(C=NC(C)c1ccccc1)c(O)c1ccccc12 (centres undefined),39
Cc1ccc(N2CC(c3nc(-c4cccs4)no3)CC2=O)cc1 (centres undefined),68
O=C(Nc1nnc(-c2ccc(F)cc2)o1)C1CCCCC1,61
O=C(CCCn1nc(-c2ccco2)ccc1=O)N(Cc1ccccc1)c1ccccc1,66
O=C(Cc1csc(SCc2ccc(Br)cc2)n1)NCc1cccs1,80
Cc1cc(NS(=O)(=O)c2ccc(NC(=O)c3ccc(Br)o3)cc2)no1,66
COc1cc(NC(=O)Cn2c(C)nc3c(sc4cccc(F)c43)c2=O)cc(OC)c1,94
CCSc1cccc(C(=O)Nc2nc(-c3ccc4c(c3)OCCO4)cs2)c1,53
COc1ccc(-c2cc(C(F)(F)F)n3nc(-c4cccs4)cc3n2)cc1OC,9*
O=C(Cn1nc(S(=O)(=O)c2ccccc2)ccc1=O)Nc1ccc(Br)cc1,69
O=C(O)C1CCCN1C(=O)c1cccs1 (centres undefined),62
O=C1Nc2ccccc2/C1=C/c1ccc(-c2cccs2)s1,45
CC(C)NC(=O)NNC(=O)c1cccc(COc2ccc(C3SCCS3)cc2)c1,55
COc1ccc(CC(=O)Nc2cc(-c3ccco3)nn2-c2nc(C)c(C)c(=O)[nH]2)cc1OC,33*
Cc1onc(-c2ccccc2)c1C(=O)NNC(=O)C1CC1,61
COc1ccccc1CNC(=O)C1CCN(c2ncnc3c2sc2ncccc23)CC1,72
O=C(O)CC(NS(=O)(=O)c1cc(S(=O)(=O)NC(CC(=O)O)c2ccccc2)c2cccc3c2c1NC3=O)c1ccccc1 (centres undefined),52
COC(=O)C1=C(C)NC(C)=C(C(=O)OC(C)C)C1c1cccc2nonc12 (centres undefined),58
CS(=O)(=O)c1ccccc1C(=O)Nc1sc(-c2ccccc2)cc1C(N)=O,60
Cc1cc(NC(=O)C2=COCCO2)n(-c2nc3ccccc3s2)n1,90
CC(=O)N1CCc2c(sc(NC(=O)C3CCCN(S(C)(=O)=O)C3)c2C(N)=O)C1 (centres undefined),65
Cc1cc(-c2ccccc2)nc2oc3c(SCC(=O)c4ccc(-c5ccccc5)cc4)ncnc3c12,32*

# Compound activity: PubChem BioAssay, Small Molecule Screening Facility, UW Madison
